From paper PMC7862700, “An all-to-all approach to the identification of sequence-specific readers for epigenetic DNA modifications on cytosine” come the findings set out here.

Test in all cases: DAPPL (digital affinity profiling via proximity ligation, sequencing); 10 mM Tris-HCl pH 7.5, 50 mM NaCl, 1 mM DTT, 4% glycerol, room temperature, 30 min; GST-TFs on glutathione beads, 16-mer random dsDNA library, 0.1% formaldehyde crosslink after washing; high values mean tight binding
The target of one experiment is T1, FEV (Homo sapiens, UniProt Q99581 1-238).
T1 sequence: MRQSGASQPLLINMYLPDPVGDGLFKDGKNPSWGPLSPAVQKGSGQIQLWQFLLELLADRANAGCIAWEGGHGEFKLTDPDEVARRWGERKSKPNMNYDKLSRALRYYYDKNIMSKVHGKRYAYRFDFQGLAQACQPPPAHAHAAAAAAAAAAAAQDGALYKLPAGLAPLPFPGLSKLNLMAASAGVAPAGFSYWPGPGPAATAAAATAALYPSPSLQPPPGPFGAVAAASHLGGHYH
The note with it: protein: recombinant; tags: N-terminal GST; dsDNA, one strand shown. Put shortly:
(§1)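 After expression in yeast as GST fusions, human transcription factors were bound to glutathione beads, DNA-barcoded and mixed with a tag-only sample. The pools were incubated with 200 nmole of a 16-mer random double-stranded DNA library in Tris/NaCl/DTT/glycerol buffer (30 min, room temperature), washed and crosslinked with 0.1% formaldehyde. Proximity ligation with BsaI/T4 ligase ran for 1 h at 37 °C, before PCR amplification and sequencing on an Illumina NextSeq500. Binding signal is a hexamer's read frequency for a factor divided by its frequency for the tag-only sample.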

A further experiment has as its target ETV5 (Homo sapiens, UniProt P41161 1-510). As to conditions: protein: recombinant; tags: N-terminal GST; dsDNA, one strand shown. Put shortly: as §1
The next experiment has as its target HSF1 (Homo sapiens, UniProt Q00613 1-529). The note with it: protein: recombinant; tags: N-terminal GST; chain copies: 3; dsDNA, one strand shown. An outline of the steps:
as §1

The next experiment deals with T2, SPIC (Homo sapiens, UniProt Q8N5J4 1-248).
T2 sequence: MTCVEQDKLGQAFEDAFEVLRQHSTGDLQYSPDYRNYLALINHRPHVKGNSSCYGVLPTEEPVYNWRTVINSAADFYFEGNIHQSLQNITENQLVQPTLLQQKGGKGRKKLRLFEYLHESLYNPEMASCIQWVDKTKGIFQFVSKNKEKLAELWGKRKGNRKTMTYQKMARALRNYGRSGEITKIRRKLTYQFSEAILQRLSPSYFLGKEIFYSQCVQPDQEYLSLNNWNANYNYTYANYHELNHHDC
As to conditions: protein: recombinant; tags: N-terminal GST; dsDNA, one strand shown. An outline of the steps: as §1

For a further experiment, the target named is ELF4 (Homo sapiens, UniProt Q99607 1-663). The note with it: protein: recombinant; tags: N-terminal GST; dsDNA, one strand shown. Put shortly: as §1
The target in another experiment is T3, ELK4 (Homo sapiens, UniProt P28324-2 1-405).
T3 sequence: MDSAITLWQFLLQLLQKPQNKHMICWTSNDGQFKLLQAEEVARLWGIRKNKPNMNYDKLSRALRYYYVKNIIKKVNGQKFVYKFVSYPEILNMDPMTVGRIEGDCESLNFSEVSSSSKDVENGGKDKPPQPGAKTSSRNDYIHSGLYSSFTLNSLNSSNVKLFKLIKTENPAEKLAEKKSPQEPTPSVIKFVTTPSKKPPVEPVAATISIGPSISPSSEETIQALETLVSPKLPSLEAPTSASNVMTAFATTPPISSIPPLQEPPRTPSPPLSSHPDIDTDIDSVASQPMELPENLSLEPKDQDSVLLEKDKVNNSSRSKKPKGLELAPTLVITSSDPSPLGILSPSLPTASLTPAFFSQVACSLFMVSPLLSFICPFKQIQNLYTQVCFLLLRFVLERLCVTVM
As to conditions: protein: recombinant; tags: N-terminal GST; dsDNA, one strand shown. Put shortly: as §1

Another experiment addresses T4, ETV2 (Homo sapiens, UniProt O00321 1-342).
T4 sequence: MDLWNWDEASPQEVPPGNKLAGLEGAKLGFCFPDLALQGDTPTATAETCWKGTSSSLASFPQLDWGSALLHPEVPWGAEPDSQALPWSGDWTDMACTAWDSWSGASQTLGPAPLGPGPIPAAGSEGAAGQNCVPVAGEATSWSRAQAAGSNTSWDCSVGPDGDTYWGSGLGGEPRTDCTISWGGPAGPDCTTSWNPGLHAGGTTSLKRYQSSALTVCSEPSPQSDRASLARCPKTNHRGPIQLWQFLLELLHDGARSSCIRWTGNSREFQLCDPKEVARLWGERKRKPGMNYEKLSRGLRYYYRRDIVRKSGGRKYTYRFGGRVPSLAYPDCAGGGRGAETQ
As to conditions: protein: recombinant; tags: N-terminal GST; dsDNA, one strand shown. An outline of the steps: as §1

The next experiment deals with T5, ELF3 (Homo sapiens, UniProt P78545 1-371).
T5 sequence: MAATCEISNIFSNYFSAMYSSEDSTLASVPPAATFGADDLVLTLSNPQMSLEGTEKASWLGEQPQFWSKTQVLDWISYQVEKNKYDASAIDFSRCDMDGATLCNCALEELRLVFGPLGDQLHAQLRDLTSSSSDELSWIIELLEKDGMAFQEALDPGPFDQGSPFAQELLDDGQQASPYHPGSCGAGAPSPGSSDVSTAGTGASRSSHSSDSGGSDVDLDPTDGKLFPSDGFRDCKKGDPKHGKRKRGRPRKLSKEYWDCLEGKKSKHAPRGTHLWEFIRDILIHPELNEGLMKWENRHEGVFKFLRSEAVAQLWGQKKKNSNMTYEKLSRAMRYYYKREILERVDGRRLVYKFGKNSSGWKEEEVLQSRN
The note with it: protein: recombinant; tags: N-terminal GST; dsDNA, one strand shown. An outline of the steps: as §1

For the next experiment, the target named is CRX (Homo sapiens, UniProt O43186 1-299). The note with it: protein: recombinant; tags: N-terminal GST; dsDNA, one strand shown. An outline of the steps: as §1
The next experiment concerns the target ETV1 (Homo sapiens, UniProt P50549 1-477). The note with it: protein: recombinant; tags: N-terminal GST; dsDNA, one strand shown. Put shortly: as §1
A further experiment addresses T6, ERF (Homo sapiens, UniProt P50548 1-548).
T6 sequence: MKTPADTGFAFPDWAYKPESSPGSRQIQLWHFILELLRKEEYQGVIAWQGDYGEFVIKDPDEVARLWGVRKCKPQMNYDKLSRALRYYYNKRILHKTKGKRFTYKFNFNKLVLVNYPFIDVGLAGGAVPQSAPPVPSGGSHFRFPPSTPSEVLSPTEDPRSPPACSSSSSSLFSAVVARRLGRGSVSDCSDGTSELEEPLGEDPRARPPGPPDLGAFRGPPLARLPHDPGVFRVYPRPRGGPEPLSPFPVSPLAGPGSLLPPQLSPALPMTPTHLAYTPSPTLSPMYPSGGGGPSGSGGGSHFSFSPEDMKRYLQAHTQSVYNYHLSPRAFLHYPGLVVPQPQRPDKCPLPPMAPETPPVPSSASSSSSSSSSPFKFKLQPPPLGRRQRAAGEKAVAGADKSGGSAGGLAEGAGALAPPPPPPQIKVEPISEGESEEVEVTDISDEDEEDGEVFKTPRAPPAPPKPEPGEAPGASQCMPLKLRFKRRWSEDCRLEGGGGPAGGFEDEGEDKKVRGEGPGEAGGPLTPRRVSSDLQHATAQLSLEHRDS
The note with it: protein: recombinant; tags: N-terminal GST; dsDNA, one strand shown. Put shortly:
as §1

In the next experiment the target is T7, ETV3L (Homo sapiens, UniProt Q6ZN32 1-361).
T7 sequence: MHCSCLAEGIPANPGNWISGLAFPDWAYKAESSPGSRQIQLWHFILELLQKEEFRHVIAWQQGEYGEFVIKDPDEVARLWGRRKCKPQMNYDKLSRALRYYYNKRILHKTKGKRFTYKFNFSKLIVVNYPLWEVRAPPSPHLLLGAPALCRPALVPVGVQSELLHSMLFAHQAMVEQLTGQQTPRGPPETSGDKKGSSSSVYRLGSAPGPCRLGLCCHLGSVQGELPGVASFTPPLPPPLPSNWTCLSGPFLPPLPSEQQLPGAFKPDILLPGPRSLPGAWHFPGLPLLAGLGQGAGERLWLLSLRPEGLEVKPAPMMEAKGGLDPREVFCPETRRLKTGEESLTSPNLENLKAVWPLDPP
As to conditions: protein: recombinant; tags: N-terminal GST; dsDNA, one strand shown. An outline of the steps: as §1

For the next experiment, the target named is T8, ETS2 (Homo sapiens, UniProt P15036 1-469).
T8 sequence: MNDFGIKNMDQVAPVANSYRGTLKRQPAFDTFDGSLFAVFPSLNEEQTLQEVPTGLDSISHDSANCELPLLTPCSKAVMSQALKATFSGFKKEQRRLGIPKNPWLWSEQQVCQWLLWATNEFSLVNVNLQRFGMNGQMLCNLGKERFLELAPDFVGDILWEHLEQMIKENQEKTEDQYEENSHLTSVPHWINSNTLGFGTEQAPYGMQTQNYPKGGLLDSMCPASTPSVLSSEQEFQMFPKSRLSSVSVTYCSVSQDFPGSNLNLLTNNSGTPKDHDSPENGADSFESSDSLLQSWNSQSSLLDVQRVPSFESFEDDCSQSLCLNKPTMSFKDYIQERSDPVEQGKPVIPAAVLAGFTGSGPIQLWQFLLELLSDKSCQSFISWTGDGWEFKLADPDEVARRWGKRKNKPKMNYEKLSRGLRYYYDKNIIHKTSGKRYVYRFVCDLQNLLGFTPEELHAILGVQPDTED
As to conditions: protein: recombinant; tags: N-terminal GST; dsDNA, one strand shown. Put shortly:
as §1

A further experiment addresses T9, SPDEF (Homo sapiens, UniProt O95238 1-335).
T9 sequence: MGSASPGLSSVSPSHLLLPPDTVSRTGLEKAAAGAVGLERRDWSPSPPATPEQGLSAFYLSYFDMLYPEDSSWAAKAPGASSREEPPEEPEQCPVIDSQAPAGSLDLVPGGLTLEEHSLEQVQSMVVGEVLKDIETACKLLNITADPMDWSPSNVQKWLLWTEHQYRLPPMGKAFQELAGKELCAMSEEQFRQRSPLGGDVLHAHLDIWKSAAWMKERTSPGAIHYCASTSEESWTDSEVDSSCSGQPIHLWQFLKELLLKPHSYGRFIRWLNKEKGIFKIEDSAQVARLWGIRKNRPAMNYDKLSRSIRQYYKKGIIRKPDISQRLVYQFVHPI
As to conditions: protein: recombinant; tags: N-terminal GST; dsDNA, one strand shown. An outline of the steps: as §1

For the next experiment, the target named is T10, ETV7 (Homo sapiens, UniProt Q9Y603 1-341).
T10 sequence: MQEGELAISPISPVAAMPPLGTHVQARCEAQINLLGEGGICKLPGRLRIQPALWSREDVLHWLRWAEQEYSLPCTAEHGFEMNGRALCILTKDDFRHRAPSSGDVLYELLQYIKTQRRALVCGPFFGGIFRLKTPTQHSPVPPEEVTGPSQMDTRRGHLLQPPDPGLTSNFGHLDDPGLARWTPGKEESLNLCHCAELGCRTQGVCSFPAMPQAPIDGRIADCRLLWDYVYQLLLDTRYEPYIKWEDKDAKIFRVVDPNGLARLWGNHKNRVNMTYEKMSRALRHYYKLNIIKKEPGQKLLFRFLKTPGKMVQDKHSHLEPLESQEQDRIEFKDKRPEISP
The note with it: protein: recombinant; tags: N-terminal GST; dsDNA, one strand shown. An outline of the steps:
as §1

Another experiment deals with T11, ELF5 (Homo sapiens, UniProt Q9UKW6-2 1-255).
T11 sequence: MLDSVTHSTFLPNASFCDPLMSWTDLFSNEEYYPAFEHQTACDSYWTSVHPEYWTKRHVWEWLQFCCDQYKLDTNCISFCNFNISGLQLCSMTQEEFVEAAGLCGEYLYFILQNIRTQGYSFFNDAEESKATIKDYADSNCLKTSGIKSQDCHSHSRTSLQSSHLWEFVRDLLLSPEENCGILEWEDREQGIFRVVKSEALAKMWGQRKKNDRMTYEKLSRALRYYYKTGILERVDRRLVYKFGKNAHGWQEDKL
As to conditions: protein: recombinant; tags: N-terminal GST; dsDNA, one strand shown. An outline of the steps:
as §1

The next experiment deals with T12, ETV3 (Homo sapiens, UniProt P41162-2 1-143).
T12 sequence: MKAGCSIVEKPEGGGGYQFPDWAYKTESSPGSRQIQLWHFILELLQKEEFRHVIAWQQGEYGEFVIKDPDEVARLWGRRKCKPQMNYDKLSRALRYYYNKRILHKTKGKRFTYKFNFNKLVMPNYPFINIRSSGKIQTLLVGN
The note with it: protein: recombinant; tags: N-terminal GST; dsDNA, one strand shown. Put shortly:
as §1

Another experiment addresses ETV6 (Homo sapiens, UniProt P41212 1-452). The note with it: protein: recombinant; tags: N-terminal GST; dsDNA, one strand shown. An outline of the steps:
as §1

Chain of ELF4 (Q99607 whole entry): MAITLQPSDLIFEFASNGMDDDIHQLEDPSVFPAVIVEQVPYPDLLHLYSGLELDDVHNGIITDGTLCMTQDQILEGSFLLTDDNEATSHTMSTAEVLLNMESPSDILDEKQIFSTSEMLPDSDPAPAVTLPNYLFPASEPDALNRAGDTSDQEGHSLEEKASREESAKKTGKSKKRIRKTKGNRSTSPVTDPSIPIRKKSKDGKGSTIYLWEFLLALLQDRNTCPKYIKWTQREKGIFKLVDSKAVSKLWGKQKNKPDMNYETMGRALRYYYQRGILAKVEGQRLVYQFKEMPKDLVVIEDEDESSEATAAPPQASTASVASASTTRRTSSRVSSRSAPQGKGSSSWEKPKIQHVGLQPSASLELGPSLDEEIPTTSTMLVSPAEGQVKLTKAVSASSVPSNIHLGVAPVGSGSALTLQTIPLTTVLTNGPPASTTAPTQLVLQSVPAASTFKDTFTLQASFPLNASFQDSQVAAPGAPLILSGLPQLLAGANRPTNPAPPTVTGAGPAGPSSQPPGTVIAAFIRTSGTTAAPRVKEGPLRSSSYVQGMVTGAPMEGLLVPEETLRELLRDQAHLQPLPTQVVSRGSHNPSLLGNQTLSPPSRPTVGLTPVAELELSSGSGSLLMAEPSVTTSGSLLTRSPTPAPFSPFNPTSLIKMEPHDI
Chain of ETV6 (P41212 whole entry): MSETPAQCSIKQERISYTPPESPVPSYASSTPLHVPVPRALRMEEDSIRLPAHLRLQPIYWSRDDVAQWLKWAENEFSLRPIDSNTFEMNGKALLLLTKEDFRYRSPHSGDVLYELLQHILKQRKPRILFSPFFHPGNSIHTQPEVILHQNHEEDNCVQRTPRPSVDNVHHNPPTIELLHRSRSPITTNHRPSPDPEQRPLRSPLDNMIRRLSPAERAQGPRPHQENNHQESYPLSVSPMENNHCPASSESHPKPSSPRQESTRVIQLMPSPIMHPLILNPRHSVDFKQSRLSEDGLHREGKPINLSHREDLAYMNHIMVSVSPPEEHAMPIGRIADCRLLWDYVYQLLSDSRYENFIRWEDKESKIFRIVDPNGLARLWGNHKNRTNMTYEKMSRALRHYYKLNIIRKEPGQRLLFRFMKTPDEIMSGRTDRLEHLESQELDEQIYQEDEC
Chain of ETV5 (P41161 whole entry): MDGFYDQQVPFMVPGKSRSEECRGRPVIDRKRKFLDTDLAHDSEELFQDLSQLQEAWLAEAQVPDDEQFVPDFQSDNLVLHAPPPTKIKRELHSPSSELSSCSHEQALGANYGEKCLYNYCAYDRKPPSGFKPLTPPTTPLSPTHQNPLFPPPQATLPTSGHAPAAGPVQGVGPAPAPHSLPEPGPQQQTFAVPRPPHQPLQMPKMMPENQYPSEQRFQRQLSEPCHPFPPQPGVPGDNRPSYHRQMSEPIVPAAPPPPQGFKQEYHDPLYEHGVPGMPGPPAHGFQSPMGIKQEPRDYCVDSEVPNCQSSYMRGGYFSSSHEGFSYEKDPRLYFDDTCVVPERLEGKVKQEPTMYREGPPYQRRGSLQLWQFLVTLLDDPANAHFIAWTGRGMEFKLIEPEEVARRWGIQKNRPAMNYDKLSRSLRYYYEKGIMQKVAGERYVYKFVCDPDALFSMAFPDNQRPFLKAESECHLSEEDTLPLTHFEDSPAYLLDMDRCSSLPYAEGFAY
Chain of ETV1 (P50549 whole entry): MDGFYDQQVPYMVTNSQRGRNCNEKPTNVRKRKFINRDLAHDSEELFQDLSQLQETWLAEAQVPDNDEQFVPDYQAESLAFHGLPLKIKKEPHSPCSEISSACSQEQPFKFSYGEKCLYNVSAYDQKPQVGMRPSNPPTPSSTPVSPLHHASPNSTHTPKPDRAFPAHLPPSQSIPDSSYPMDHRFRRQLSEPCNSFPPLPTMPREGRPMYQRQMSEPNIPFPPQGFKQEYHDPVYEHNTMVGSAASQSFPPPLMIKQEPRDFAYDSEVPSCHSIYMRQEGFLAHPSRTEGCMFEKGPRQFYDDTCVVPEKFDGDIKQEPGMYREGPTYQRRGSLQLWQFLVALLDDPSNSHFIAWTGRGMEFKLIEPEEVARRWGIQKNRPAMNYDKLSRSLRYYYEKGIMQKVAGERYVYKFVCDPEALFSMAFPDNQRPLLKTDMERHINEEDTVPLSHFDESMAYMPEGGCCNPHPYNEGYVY
Chain of CRX (O43186 whole entry): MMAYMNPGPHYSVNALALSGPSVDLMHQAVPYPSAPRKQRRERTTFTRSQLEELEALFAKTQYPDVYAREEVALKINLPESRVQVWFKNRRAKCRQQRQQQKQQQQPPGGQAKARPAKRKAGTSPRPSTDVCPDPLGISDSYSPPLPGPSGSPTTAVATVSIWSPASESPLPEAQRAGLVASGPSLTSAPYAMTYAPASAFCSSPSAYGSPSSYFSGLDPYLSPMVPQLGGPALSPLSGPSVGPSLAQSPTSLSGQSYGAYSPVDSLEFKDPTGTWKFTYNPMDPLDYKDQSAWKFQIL
Chain of HSF1 (Q00613 whole entry): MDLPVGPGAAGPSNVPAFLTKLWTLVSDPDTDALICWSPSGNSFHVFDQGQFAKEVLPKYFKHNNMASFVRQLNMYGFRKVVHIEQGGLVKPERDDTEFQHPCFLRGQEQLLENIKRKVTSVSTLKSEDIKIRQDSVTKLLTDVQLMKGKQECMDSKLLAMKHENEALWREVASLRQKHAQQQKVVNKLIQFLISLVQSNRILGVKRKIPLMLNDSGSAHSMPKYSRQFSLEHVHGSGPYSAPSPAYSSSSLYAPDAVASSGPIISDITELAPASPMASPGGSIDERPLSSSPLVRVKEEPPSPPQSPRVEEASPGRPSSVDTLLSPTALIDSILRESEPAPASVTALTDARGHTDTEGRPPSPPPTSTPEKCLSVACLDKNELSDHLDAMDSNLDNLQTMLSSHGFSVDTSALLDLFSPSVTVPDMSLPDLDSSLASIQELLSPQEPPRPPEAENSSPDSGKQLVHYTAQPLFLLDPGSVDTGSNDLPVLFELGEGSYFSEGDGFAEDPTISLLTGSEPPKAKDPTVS

GCTAGC: the binding signal was 1.31 fold enrichment (6-mer frequency, TF over GST control) with FEV; 1.24 fold enrichment (6-mer frequency, TF over GST control) in the experiment with ETV5; 1.19 fold enrichment (6-mer frequency, TF over GST control) with HSF1; 1.28 fold enrichment (6-mer frequency, TF over GST control) with SPIC; 1.3 fold enrichment (6-mer frequency, TF over GST control) in the experiment with ELF4; 1.23 fold enrichment (6-mer frequency, TF over GST control) in the experiment with ELK4. Also, the binding signal was 1.39 fold enrichment (6-mer frequency, TF over GST control) with ETV2; 1.2 fold enrichment (6-mer frequency, TF over GST control) with ELF3; 1.05 fold enrichment (6-mer frequency, TF over GST control) in the experiment with CRX; 1.24 fold enrichment (6-mer frequency, TF over GST control) in the experiment with ETV1; 1.2 fold enrichment (6-mer frequency, TF over GST control) with ERF; 1.35 fold enrichment (6-mer frequency, TF over GST control) with ETV3L. For the same sequence, the binding signal was 1.2 fold enrichment (6-mer frequency, TF over GST control) in the experiment with ETS2; 1.13 fold enrichment (6-mer frequency, TF over GST control) with SPDEF; 1.24 fold enrichment (6-mer frequency, TF over GST control) with ETV7; 1.15 fold enrichment (6-mer frequency, TF over GST control) with ELF5; 1.16 fold enrichment (6-mer frequency, TF over GST control) with ETV3; 1.09 fold enrichment (6-mer frequency, TF over GST control) in the experiment with ETV6.
